Bioassay records deposited in PubChem BioAssay by National Center for Advancing Translational Sciences (NCATS).
Rows were chosen to be rich in hits. Some 4.6% of all compounds tested hit in one or more screens of this group.
D1 antagonist = Antagonist of Human D 1 Dopamine Receptor: qHTS | D(1A) dopamine receptor (Homo sapiens), P21728 | 360,000 compounds, 3.2% hits | activity change, negative = inhibition, % at 10 µM | AID 504652, 2011 | HEK293 TREx D1 cells, calcium flux, dopamine EC80; active compounds read low; in the data active means activity change below about -30%; further: on the % scale 0 is the no-effect control and ±100 the full control effect
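After overnight tetracycline induction at 30 C, force-coupled D1 HEK293 cells took up a no-wash calcium dye at room temperature. Compounds were added and monitored 180 s, and the response to EC80 dopamine was then recorded.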
D1 agonist = Allosteric Agonists of the Human D1 Dopamine Receptor: qHTS; AID 504660, 2011; 360,000 compounds, 1% hits; activation, % at 2 µM; HEK293 T-REx D1 cells, calcium flux, agonist mode; further: 0% is about no effect
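Tetracycline-induced HEK293 TREx D1 cells, force-coupled to calcium signalling, were dye-loaded with a no-wash calcium kit. Compound was pin-added after a 10 s baseline. Fluorescence was read kinetically at 1 cycle/s for 180 s, with calcium rises flagged as agonism.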
TRHR PAM = qHTS for Small Molecule Agonists and Allosteric Enhancers of Human TRH Receptor: Primary Screen for Enhancers; enhancement, % at 2 µM; Thyrotropin-releasing hormone receptor (Homo sapiens), P34981; 360,000 compounds, 0.66% hits; TRHR cells, fluo-8 calcium fluorescence, EC20 TRH enhancement; in the data active means enhancement above about 30%; further: 0% is about no effect
Target sequence (P34981 whole entry, looked up): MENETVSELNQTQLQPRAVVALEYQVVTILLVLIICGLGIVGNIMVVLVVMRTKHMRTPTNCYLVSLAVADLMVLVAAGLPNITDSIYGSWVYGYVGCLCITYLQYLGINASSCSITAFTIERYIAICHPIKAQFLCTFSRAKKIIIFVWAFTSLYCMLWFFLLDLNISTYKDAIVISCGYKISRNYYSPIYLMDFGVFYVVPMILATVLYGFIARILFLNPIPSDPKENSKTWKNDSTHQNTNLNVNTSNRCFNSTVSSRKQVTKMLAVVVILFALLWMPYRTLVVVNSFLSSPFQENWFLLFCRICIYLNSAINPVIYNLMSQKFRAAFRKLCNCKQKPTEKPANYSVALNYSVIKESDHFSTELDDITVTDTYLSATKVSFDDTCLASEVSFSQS
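Enhancer read-out: after compound pinning and an initial kinetic agonist-mode read, an EC20 of TRH (10 nM final) was injected and fluo-8 calcium signal (Ex 480/Em 530) followed at 1 s/cycle for 100 cycles in TRHR-expressing cells.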
D1 potentiator = Potentiators of Human D1 Dopamine Receptor: qHTS; potentiation, % at 10 µM; D(1A) dopamine receptor (Homo sapiens), P21728; 360,000 compounds, 0.036% hits; HEK293 TREx D1 cells, calcium flux, dopamine EC20 potentiation; in the data active means potentiation above about 30%; further: 0% is about no effect
TRHR ag = qHTS for Small Molecule Agonists and Allosteric Enhancers of Human TRH Receptor: Primary Screen for Agonists. Thyrotropin-releasing hormone receptor (Homo sapiens), P34981. TRHR cells, calcium flux fluo-8, FDSS agonist mode. activation, % at 2 µM. 360,000 compounds, 0.18% hits. AID 493084, 2011; further: 0% is about no effect
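Read-out: compound-evoked intracellular calcium rise in TRHR cells, fluo-8 dye, kinetic FDSS fluorescence at 1 s/cycle following a 10-cycle baseline. Cells cultured overnight before dye loading (30 min–1.5 h, RT).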
Numbers without * were called inactive; / = not tested or not shown. Unless noted, no stated cut-off is given here; in the data, active means activation above about 30%; inactive means the rest.

SMILES	D1 antagonist	D1 agonist	TRHR PAM	D1 potentiator	TRHR ag
S=C(Nc1ccc(Br)cc1)NC1CCCC1	-50*	16	-8	-7	1
COc1cc2c(cc1OC)n(CC(=O)c1ccc(C)cc1)c(=O)n1nc(CCn3nc(C)cc3C)nc21	17	0	1	-1	0
CCC(C)(C)NC(=O)C(c1ccc(OC)cc1)N(Cc1cccs1)C(=O)CCC(=O)Nc1cc(C)on1 (stereo not given)	-35*	0	-3	-9	-1
COc1ccc(NC(=O)CSCC(=O)Nc2cc(Cl)ccc2N2CCOCC2)cc1	-12	2	0	1	-1
CCOc1ccc(-c2nc(CSCC(=O)N3CCN(c4ccc(F)cc4)CC3)c(C)o2)cc1	3	4	0	-5	0
O=C(N/C(=C/c1cccnc1)C(=O)N1CCCCCC1)c1cccc(Br)c1	-39*	0	-4	-12	-1
Cc1ccc2sc(N(CCCN(C)C)C(=O)CCS(=O)(=O)c3ccccc3)nc2c1C	-17	64*	-2	-7	3
O=C(Cc1ccc(Cl)cc1)Nc1ccc(N2CCCC2)cc1	3	1	4	-7	-1
O=C1OC(C(=O)Nc2nccs2)Cc2ccccc21 (stereo not given)	-40*	1	-5	1	1
CCN(CC(=O)Nc1cccc(F)c1)Cc1nc2ccccc2c(=O)[nH]1	5	14	-1	-7	0
O=C(NCc1ccc(F)cc1)c1cccc2c1C(=O)N(Cc1cccnc1)C2	1	0	-6	-5	0
CCN(C(=O)CN1c2ccccc2CC1C)c1c(N)n(Cc2ccccc2)c(=O)[nH]c1=O (stereo not given)	-1	2	1	46*	0
O=C(C1=C[C@@H](c2coc3ccccc3c2=O)C[C@@H](OCc2ccc(CO)cc2)O1)N1CCOCC1	-17	-6	-6	0	0
O=C(N/N=C/c1ccc(O)cc1)c1ccc(COc2cc(Cl)ccc2Cl)o1	-8	43*	-6	-4	0
FC(F)(F)c1cccc(Cn2nnnc2-c2ccc(Cl)cc2)c1	-39*	21	3	-15	0
O=C(NNC(=S)NC1CCCCC1)c1sc2ccccc2c1Cl	2	3	1	-10	1
C/C(=N/NC(N)=S)c1cc2ccc(O)cc2oc1=O	6	6	2	-5	4
COc1cc(CNCc2cccs2)ccc1OCc1ccccc1	-12	18	0	-6	1
CCOc1ccc(-c2oc3ccc(C)cc3c(=O)c2O)cc1	-10	37*	-10	-3	4
CCOc1ccc(NC(=O)C(CC)n2c(=O)c(-c3ccccc3NC(C)=O)nc3ccccc32)cc1 (stereo not given)	-9	16	0	-2	-1
CC[N+](CC)(CC)CC(=O)Nc1ccc(SC(F)F)cc1	9	0	0	0	-1
C#CCOCCOCCOCCNc1nc(N2CCN(C(=O)[C@H](CCC(=O)O)n3cc(C(N)CC(C)C)nn3)CC2)nc(N2CCN(C(=O)[C@H](Cc3ccc(O)cc3)n3cc(C(N)[C@H](C)CC)nn3)CC2)n1 (stereo not given in full)	-13	0	-2	-1	0
CC1(C)CSC(=NCc2ccccc2)N1C(=O)c1cccc([N+](=O)[O-])c1	-38*	85*	-29	-5	56*
O=C(Nc1c[nH]c2c(Cl)cccc2c1=O)N1CCN(c2ccccn2)CC1	14	2	31*	0	-1
S=c1[nH]nc(-c2ccncc2)n1/N=C/C=C/c1ccco1	-2	0	-11	-5	0
SMILES	D1 antagonist	D1 agonist	TRHR PAM	D1 potentiator	TRHR ag
N#Cc1nc(-c2ccco2)oc1N1CCCC1	-15	0	-1	-23	0
CCN(CC(=O)Nc1cc(Cl)ccc1C)C(=O)c1cc(S(=O)(=O)N2CCCCCC2)ccc1OC	7	4	-22	4	1
CC(=O)c1ccc(OCCCC(=O)N2CCN(S(=O)(=O)c3ccc(C)cc3C)CC2)cc1	-31*	8	-8	-10	0
Cc1cccc(Cn2c(=O)n(Cc3ccccc3)c(=O)c3oc4ccccc4c32)c1	3	1	-2	-4	-1
Cc1ccc(Cl)c(OC(=O)Cn2cnc3c2c(=O)n(C)c(=O)n3C)c1	-41*	14	2	3	-1
Cc1c(NC(=O)C2C3C=CC(C3)C2C(=O)O)c(=O)n(-c2ccccc2)n1C (stereo not given)	-13	1	-4	-4	1
Cc1ccc(C(=O)N/N=C/c2cccc(OC(=O)/C=C/c3ccco3)c2)cn1	-17	0	-7	-6	0
COc1ccc(/C=N/NC(=O)c2ccc(NC(=O)C3CCCCC3)cc2)cc1O	0	6	-2	-9	1
Cc1cc(C)c(O)c(NC(=S)NC(=O)Cc2ccccc2)c1	-11	33*	10	2	7
C=CCNC(=O)CC(=O)N/N=C/c1ccccc1F	-4	2	32*	8	0
CCOc1cc(CNc2ccc(O)cc2)ccc1OCc1ccc(Cl)cc1	-30*	2	8	-7	0
Cc1ccc(Sc2c(C(=O)Nc3ccc(F)cc3F)c(C(F)(F)F)nn2C)cc1	-23	10	-4	1	0
CCOC(=O)N1CCC(N2Cc3cccc(C(=O)Nc4ccc(CC)cc4)c3C2=O)CC1	-3	1	3	-1	1
O=C(NCc1cccs1)C1CCC(CNS(=O)(=O)c2cccc3nsnc23)CC1 (stereo not given)	-2	5	10	-4	0
Cc1ccc(OCC(=O)O/N=C(\N)c2ccccn2)cc1C	-44*	8	-2	-8	0
Cc1nc(CSc2nnc(C)s2)cs1	-42*	1	1	-2	0
COC(=O)CN1C(=O)C(C)=C(c2ccc(C)cc2)S1(=O)=O	-36*	1	-4	-6	-1
OCCN(Cc1ccccc1)Cc1cccc(F)c1	-7	-1	-3	1	-1
CC(=O)Nc1ccc(S(=O)(=O)N2CCC(C(=O)Nc3nccs3)CC2)cc1	-39*	0	-7	-5	1
S=C(NCc1ccccc1)NCc1ccccc1	-52*	17	4	2	-1
O=C(NNC(=S)NC1CCCCC1)c1ccccc1O	6	10	11	0	1
Cc1cc(C)cc(NC(=O)Cn2nnc(C(=O)NCc3ccc4c(c3)OCO4)c2N)c1	-32*	5	4	-6	1
Cc1cc(C)cc(NS(=O)(=O)c2ccc(-n3cccn3)cc2)c1	-17	1	-2	-4	0
